This is a sample that favours compounds with a hit; in the whole collection about 4.2% have one here.
ClpP mod – qHTS Assay for Activators of ClpP. AID 651965, 2013. hit rate 1.9% among 340,000. purified B. subtilis ClpP, FRET peptide cleavage, 20 min. Potency, µM (series often up to 57.5 µM), without a hit: at the highest dose activity change, negative = active; active = well fitted falling curve with a large enough effect; inconclusive = small, poorly fitted or top-dose-only effect; inactive = no such curve, though single readings can be large or run the other way; note: potency is the fitted concentration of half-maximal effect; the source files actives as falling curves though it sought activators and does not explain the sign; nearly all actives have a fitted effect of over 65% in size
Target sequence (P80244 whole entry, looked up): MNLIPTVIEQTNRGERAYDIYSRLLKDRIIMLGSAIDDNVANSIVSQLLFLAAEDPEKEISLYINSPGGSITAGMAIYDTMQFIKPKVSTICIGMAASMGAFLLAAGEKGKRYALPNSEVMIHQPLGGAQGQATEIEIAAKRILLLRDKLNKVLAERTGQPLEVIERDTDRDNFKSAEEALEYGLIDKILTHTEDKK
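Purified B. subtilis ClpP, 10 microg/mL final in Tris/HCl pH8 with KCl, BSA, glycerol and Tween-20, cleaved an Abz/nitrotyrosine-quenched decapeptide. Fluorescence (ex 320, em 430) was read at 0 and 20 min at room temperature. Delta was normalized to 5.8 microM ADEP and DMSO/no-enzyme controls.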
uPA generation – qHTS for Inhibitors of Cell Surface uPA Generation. cell surface uPA generation assay, qHTS. Potency, µM (top dose mostly 38.3 µM), for the others: top-dose activity change, negative = inhibition, actives largely listed as inhibitors. hit rate 0.31% among 330,000; active = well fitted inhibition curve with a large enough effect; inconclusive = small, poorly fitted or top-dose-only effect; inactive = no such curve, though single readings can be large or run the other way; tested in mouse RAW 264.7 cells; note: potency is the fitted concentration of half-maximal effect; % is set by controls: 0 for no effect and ±100 for the full control effect; nearly all actives have a fitted effect of over 55% in size
Sfp PPTase inh – qHTS Assay for Inhibitors of Bacillus subtilis Sfp phosphopantetheinyl transferase (PPTase). Potency, µM, inactives show largest response in the series, negative = inhibition, most hits filed as inhibitors. AID 1490, 2009. Biochemical Sfp PPTase activity, qHTS. hit rate 3.5% among 310,000. 4'-phosphopantetheinyl transferase ffp (Bacillus subtilis), Q9F4F7;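 note: the enzyme is Sfp with the accession as filed and its product quenches rhodamine fluorescence; potency is the fitted concentration of half-maximal effect; 0% = enzyme reaction without inhibitor and -100% = no enzyme wells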
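Reaction rates are the 30-min fluorescence difference (ex 525, em 598 nm) in wells containing 15 nM Sfp, 5 uM rhodamine-CoA and 12.5 uM BHQ-2-YbbR at pH 7.6 with 10 mM MgCl2.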
TCR act – Activators of T cell receptors: qHTS campaign. primary human leukocytes, anti-CD3, IL-2 HTRF, 48 h. Potency, µM (titrated, usually from 9.22 µM), for the others: top-dose activation of IL-2 secretion, hits mostly activators. 330,000 tested, under 10 active; note: % of control where 0% means no effect
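Using a-CD3 beads without co-stimulation, primary human leukocytes were exposed to compounds for 48 hr. An HTRF IL-2 kit measured the cytokine, with europium-to-d2 energy transfer producing emission at 665nm upon 320nm excitation.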
* marks the source's active call; other numbers are inactive results; [ ] = dose if it differs, or a comment. Unless noted, calls come from the whole dose curve; as a rule, active = well fitted curve in the direction sought with a large enough effect; inconclusive = small, poorly fitted or top-dose-only effect, or another doubt; inactive = no such curve, though single readings can be large; an effect the other way counts as inactive or inconclusive.

Screening O=[N+]([O-])c1c(NCCCO)cc(Sc2nc3ccccc3s2)c2nonc12 returned ClpP mod -4%, Sfp PPTase inh -4% and TCR act 0%.
`Cc1ccc(CNC(=O)[C@H](C)[C@@H]2C[C@@]2(C)[C@@H](NC(=O)OCc2ccccc2)c2ccccc2)c(F)c1F` gave Sfp PPTase inh 24%.
For COc1cc(OC)c(C(=O)Nc2cccc(C(C)=O)c2)cc1OC the results were ClpP mod 16µM*, uPA generation -5%, Sfp PPTase inh -8% and TCR act -8%.
`COc1ccc2[nH]c(=O)c(CNC3CCCCC3)cc2c1` gave ClpP mod 16µM*, uPA generation -2%, Sfp PPTase inh 7% and TCR act 5%.
Cc1cc(C)cc(N2C(=O)CC(Sc3ncn[nH]3)C2=O)c1 (stereo not drawn) was read as uPA generation -10%, Sfp PPTase inh 35µM* and TCR act 0%.
For CN(C)c1ccc(NC(=S)c2ccc3ccccc3n2)cc1 the results were ClpP mod 3%, uPA generation 5%, Sfp PPTase inh 7.1µM* and TCR act 0%.
COc1ccc(NC(=S)NCc2ccc(S(N)(=O)=O)cc2)c(OC)c1 was read as ClpP mod -2%, uPA generation -3%, Sfp PPTase inh 32µM* and TCR act -1%[46.1 µM].
O=C(CCc1ccc(Oc2cc([N+](=O)[O-])cc([N+](=O)[O-])c2)cc1)N1CCCCCC1 was read as ClpP mod -2%, uPA generation -4%, Sfp PPTase inh 18µM* and TCR act 1%[46.1 µM].
`CC(C)(C)C1CCc2nc(NC(=O)COc3ccc(F)cc3)sc2C1` (stereo not drawn) gave ClpP mod -2%.
CCc1ccccc1N1CSC2=C(C#N)C(c3ccccc3F)CC(=O)N2C1 (stereo not drawn) was read as ClpP mod 3%, uPA generation inconclusive, Sfp PPTase inh 1.1µM* and TCR act -6%.
Screening C[C@]12CC[C@@H]3c4ccc(O)cc4CC[C@H]3[C@@H]1CCC2OC(=O)CCC1CCCC1 (stereo partly drawn) returned Sfp PPTase inh 27%.
Screening COC(=O)[C@@H]1C[C@@]2(O)[C@@H](O)[C@@H](O)[C@@H](O)C[C@H]2N1Cc1cc(OC)cc(OC)c1 returned ClpP mod -2%, uPA generation -10%, Sfp PPTase inh 17% and TCR act 0%.
`O=c1cc(-c2ccc(O)cc2)oc2ccc3ccccc3c12` gave ClpP mod -16%, uPA generation 0.89µM* and TCR act 3%.
For Cc1nn2c3ccccc3n(CCN3CCCCC3)c2nc1=O the results were ClpP mod inconclusive, uPA generation 1%, Sfp PPTase inh 23% and TCR act 1%[46.1 µM].
`COC(=O)CSC1=C(C#N)C(c2ccc3c(c2)OCO3)C2=C(CCCC2=O)N1` (stereo not drawn) gave ClpP mod 2%, uPA generation -3%, Sfp PPTase inh inconclusive and TCR act -3%.
`CCN1C/C(=C/c2sccc2C)c2nc3ccccc3c(C(=O)O)c2C1` gave ClpP mod -2%, uPA generation 14%, Sfp PPTase inh -5% and TCR act -2%.
`CSc1nsc(SC)c1C(=O)NCCNS(=O)(=O)c1ccc(C)cc1` gave ClpP mod 0%, uPA generation -1%, Sfp PPTase inh 50µM* and TCR act 5%.
`CCOC(=O)c1c(-c2ccc(-c3ccccc3)cc2)csc1NC(=O)c1cccc(N2C(=O)CCC2=O)c1` gave ClpP mod 16µM*, uPA generation -3%, Sfp PPTase inh inconclusive and TCR act 0%[46.1 µM].
Screening Cc1ccc(/C=C2/C(=O)ON=C2c2ccccc2)o1 returned ClpP mod -4%, uPA generation -22%, Sfp PPTase inh 14µM* and TCR act -3%.
For CCOc1ccc(C(=O)NCC(=O)OCc2c(F)cccc2Cl)cc1OCC the results were ClpP mod -26%, uPA generation 1%, Sfp PPTase inh -12% and TCR act -1%[46.1 µM].
`Cc1cccc2nc(-c3cccc(NC(=O)Cc4ccccc4)c3)cn12` gave ClpP mod 28µM*, uPA generation -3%, Sfp PPTase inh 19% and TCR act 1%[46.1 µM].
Screening O=C(c1ccc(Br)c(S(=O)(=O)N2CCCCC2)c1)N1CCCCC1 returned ClpP mod 22µM*, uPA generation -3%, Sfp PPTase inh 11% and TCR act 3%.
O=C(O)CCCn1c(O)c(C=C2N=c3ccccc3=N2)sc1=S was read as ClpP mod -1%, uPA generation inconclusive, Sfp PPTase inh 12% and TCR act 1%.
Screening Cc1cc(O)cc(O)c1/C=N/NC(=O)c1ccc2c(c1)OCCO2 returned ClpP mod 5%.
`COc1cccc(NC(=O)CN2CCN(S(=O)(=O)c3ccc(F)cc3)CC2)c1` gave ClpP mod 0%, uPA generation -4%, Sfp PPTase inh inconclusive and TCR act 0%.
C=CCOC(=O)N[C@@H](Cc1ccccc1)/C(C(=O)OC)=C(\C)NCc1ccccc1 was read as Sfp PPTase inh -29%.
O=C(Nc1sc2c(c1C(=O)NC1CC1)CCCCCC2)c1ccco1 was read as ClpP mod inconclusive, Sfp PPTase inh 40µM* and TCR act 2%.
Screening COc1ccc(CC(=O)NCc2ccccc2)cc1S(=O)(=O)N1CCOCC1 returned ClpP mod 0%, uPA generation 1%, Sfp PPTase inh 10% and TCR act 2%.
For COc1ccccc1OC(C)C(=O)N1CCN(CCc2ccccn2)CC1 (stereo not drawn) the results were ClpP mod -1%.
`OC(COc1ccccc1)CN1CCCCC1` (stereo not drawn) gave ClpP mod 32µM*, uPA generation 2% and TCR act 4%.
For Cc1nc(NC(=O)c2ccccc2)sc1C the results were ClpP mod -2%, uPA generation inconclusive, Sfp PPTase inh 25% and TCR act -2%.
`Cc1nn(-c2ccccc2)c2sc(C(=O)OCn3nnc4ccccc4c3=O)cc12` gave ClpP mod 10µM*, uPA generation 8%, Sfp PPTase inh inconclusive and TCR act -6%.
Screening COc1cc(-c2nc(S(=O)(=O)c3ccc(C)cc3)c(N(C)C)o2)cc(OC)c1OC returned ClpP mod -3%, uPA generation 0%, Sfp PPTase inh 56µM* and TCR act 4%.
C#CCOCCOCCOCCNc1nc(N2CCN(C(=O)[C@H](Cc3cc4ccccc4[nH]3)n3cc([C@@H](N)CC(C)C)nn3)CC2)nc(N2CCN(C(=O)[C@H](Cc3cc4ccccc4[nH]3)n3cc([C@@H](N)CC(C)C)nn3)CC2)n1 was read as ClpP mod -1%, uPA generation 18%, Sfp PPTase inh 16µM* and TCR act -3%.
`CCOC(=O)c1cc(C#N)c(SCC(=O)c2cc(C#N)c(SC)nc2C)[nH]c1=O` gave ClpP mod -11%, uPA generation 12%, Sfp PPTase inh 32µM* and TCR act -5%.
O=[N+]([O-])c1ccc(S(=O)(=O)c2ccccc2)nc1 was read as ClpP mod 0%, uPA generation inconclusive, Sfp PPTase inh 50µM* and TCR act -5%.
Screening O=C(Nc1ccccc1)[C@@H]1CC=C[C@@H]2CCN(C3CC3)C(=O)[C@@H]21 returned ClpP mod -1%.
Screening O=C1/C(=C\c2ccc(O)c(O)c2)SC(=S)N1Cc1ccccc1 returned uPA generation -12%, Sfp PPTase inh -19% and TCR act 1%.
